Where “and” joins values, the source holds several entries; their conditions need not be identical. Identical values can stand only once. A structure can be active in one record and inactive in another. Calls of active or inactive are those of the source. Rule for the calls: active = hit-call score of the fitted dose curve at least 0.9, where 1 is the maximum; inactive = score below 0.9.
Read-out: Secreted IgG (sIgG), gene 3500
Assay: BSK_BT_sIgG: BioMAP Diversity Plus: BT Assay for Secreted IgG (sIgG) Biomarker Activity (AID 2284226)
Conditions: primary human B cells with PBMC
Method: BSK_BT is a cell-based, multiplexed-readout assay that uses B cell and peripheral blood mononuclear cells, a human vascular primary cell co-culture, with measurements taken at 24 hours after chemical dosing in a microplate: 96-well plate.BSK_BT_sIgG is an assay component measured in the BSK_BT assay. It measures secreted IgG related to regulation of gene expression using ELISA technology.Data from the assay component BSK_BT_sIgG was analyzed at the endpoint, BSK_BT_sIgG, in the positive analysis fitting direction relative to DMSO as the negative control and baseline of activity. Using a type of cytokine quantitation reporter, gain or loss-of-signal activity can be used to understand protein changes. To generalize the intended target to other relatable targets, this assay endpoint is annotated to the 'immunoglobulin' intended target family, where the subfamily is 'IgG'.
The levels of cell surface (or secreted, indicated by the prefix "s") biomarker endpoints were measured by ELISA. Overt cytotoxicity to cells in confluent adherent cultures (all systems other than the BT system) was assessed by measuring total protein levels using sulforhodamine B (SRB) staining in parallel cultures at the time of biomarker measurements, indicated as SRB endpoints. For proliferation assays for adherent cell types, individual cell types are cultured at sub-confluence and relative cell numbers quantified by SRB staining at time points optimized for each system (48 h: 3C and CASM3C systems; 72 h: BT and HDF3CGF systems; 96 h: SAg system). SRB was performed by staining cells with 0.1% SRB after fixation with 10% TCA and reading wells at 560 nm.Viability and proliferation of PBMC (T cells) was quantified by Alamar Blue reduction for the SAg and BT systems. For PBMC viability (referred to as PBMC Cytotoxicity within the assay endpoint names), cells were plated (75,000/well in a 96-well plate) and then chemical samples added for 1 h before addition of activators, SEB and TSST-1 (20 ng/mL final concentration each). Cells were incubated for 90 h. Then, Alamar Blue (20 uL/well) (Invitrogen, Cat DAL1100) was added for 6 h, and the plates were read with a fluorescence microplate reader at 546/580 nm (excitation/emission). For PBMC proliferation, cells were plated and activated as above but incubated for only 16 h prior to addition of Alamar Blue. Plates were read after 6 h.

SMILES | AC50 | outcome
OCCC(F)(F)C(F)(F)C(F)(F)C(F)(F)C(F)(F)C(F)(F)C(F)(F)C(F)(F)F | 50.6 µM (active) and 53.6 µM (active) | –
C=C(C)C(=O)OCCC(F)(F)C(F)(F)C(F)(F)C(F)(F)C(F)(F)C(F)(F)F | – | inactive
NCC(F)(F)C(F)(F)C(F)(F)C(F)(F)C(F)(F)C(F)(F)C(F)(F)F | – | inactive
OCCC(F)(F)C(F)(F)C(F)(F)C(F)(F)C(F)(F)C(F)(F)F | – | inactive
CCCCCCCCCCCCCC[N+](C)(C)C | 45.3 nM (active) | –
C[C@@H]1C[C@H]2[C@@H]3CCC4=CC(=O)C=C[C@]4(C)[C@@]3(F)[C@@H](O)C[C@]2(C)[C@@]1(O)C(=O)COP(=O)(O)O | – | inactive

Read-out: not listed separately
Assay: BSK_BT_Bcell_Proliferation: Viability Assessment in the BioMAP Diversity Plus: BT Assay for B cell Proliferation (AID 2284227)
Conditions: primary human B cells with PBMC
Outline: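 Human B cell/PBMC co-culture; test chemical added; 72 h; TCA fix (10%), 0.1% SRB stain, A560 for total protein as a proliferation read-out; positive-direction fit vs DMSO baseline.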

SMILES | AC50 | outcome
OCCC(F)(F)C(F)(F)C(F)(F)C(F)(F)C(F)(F)C(F)(F)C(F)(F)C(F)(F)F | 45.1 µM (active) and 45.8 µM (active) | –
FC(F)(I)C(F)(F)C(F)(F)C(F)(F)C(F)(F)C(F)(F)I | 20.6 µM (active) [middle of 5 runs] | –
C=C(C)C(=O)OCCC(F)(F)C(F)(F)C(F)(F)C(F)(F)C(F)(F)C(F)(F)F | – | inactive
NCC(F)(F)C(F)(F)C(F)(F)C(F)(F)C(F)(F)C(F)(F)C(F)(F)F | – | inactive
OCCC(F)(F)C(F)(F)C(F)(F)C(F)(F)C(F)(F)C(F)(F)F | – | inactive
CCCCCCCCCCCCCC[N+](C)(C)C | 2.81 µM (active) | –
C[C@@H]1C[C@H]2[C@@H]3CCC4=CC(=O)C=C[C@]4(C)[C@@]3(F)[C@@H](O)C[C@]2(C)[C@@]1(O)C(=O)COP(=O)(O)O | – | inactive

Read-out: Interleukin 6 (IL6), IL6 (gene 3569)
Assay: BSK_BT_xIL6: BioMAP Diversity Plus: BT Assay for Interleukin 6 (IL6) Biomarker Activity (AID 2284228)
Conditions: primary human B cells with PBMC
Outline: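 Human B cell/PBMC co-culture; secreted IL-6 quantified by Luminex xMAP 24 h after chemical dosing, fitted relative to DMSO. Parallel PBMC viability by Alamar Blue after 1 h pretreatment, 20 ng/mL SEB and TSST-1, 90 h incubation.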

SMILES | AC50 | outcome
OCCC(F)(F)C(F)(F)C(F)(F)C(F)(F)C(F)(F)C(F)(F)C(F)(F)C(F)(F)F | 53.1 µM (active) and 52.6 µM (active) | –
C=C(C)C(=O)OCCC(F)(F)C(F)(F)C(F)(F)C(F)(F)C(F)(F)C(F)(F)F | – | inactive
NCC(F)(F)C(F)(F)C(F)(F)C(F)(F)C(F)(F)C(F)(F)C(F)(F)F | – | inactive
OCCC(F)(F)C(F)(F)C(F)(F)C(F)(F)C(F)(F)C(F)(F)F | 49.1 µM (active) | inactive
CCCCCCCCCCCCCC[N+](C)(C)C | 4.27 µM (active) | –
C[C@@H]1C[C@H]2[C@@H]3CCC4=CC(=O)C=C[C@]4(C)[C@@]3(F)[C@@H](O)C[C@]2(C)[C@@]1(O)C(=O)COP(=O)(O)O | 863 nM (active) and 1.34 µM (active) | –
